# DPM-DC inhibit: S. pneumoniae DPM-DC inhibition; calls only at 10 µM; purified DPM-DC, PK/LDH coupled NADH fluorescence; AID 556; hit rate 0.49% among 65,000;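 active = the 320 compounds with the highest percent inhibition in the single-dose primary screen, excluding strongly autofluorescent ones, cut at about 32% in these data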;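 also: kinetic rate of NADH fluorescence loss reporting ADP formed by the decarboxylase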
# A340 absorber: compounds absorbing at 340 nm. compound absorbance at 340 nm, fold over control. fold change at 10 µM. 65,000 tested, under 10 active;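 active = at 10 µM dose, initial 340 nm absorbance at least 2 fold that of control wells; inactive = change under 2 fold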;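 also: initial absorbance extrapolated from kinetic A340 decline of NADH oxidation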
# Spn PMK inh: blocks S. pneumoniae phosphomevalonate kinase | purified PMK, PK/LDH-coupled NADH absorbance 340 nm | inhibition, % at 10 µM | hit rate 0.49% among 65,000 | AID 539;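 active = top-ranked compounds by inhibition in the single 10 µM screen, taking a fixed number of the strongest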
# NADH enzymes: inhibitors of enzymes used to reach an NAD/NADH endpoint; coupled PK/LDH NADH assays, four targets; IC50, µM (highest dose often 10 µM); hit rate 0.02% among 65,000;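 active = single-dose screening hits from any of four coupled enzyme assays that gave an IC50 when retested across doses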;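 also: the DPM-DC format reads NADH fluorescence rather than 340 nm absorbance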
# MK inhibit: S. pneumoniae mevalonate kinase inhibition; purified MK, PK/LDH-coupled NADH absorbance 340 nm; inhibition, % at 10 µM; hit rate 0.48% among 65,000;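 active = ranked among the strongest by inhibition in the single 10 µM screen, a fixed top-ranked set picked for dose follow-up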
# Autofluor 339: intrinsic fluorescence of library compounds, ex339/em460 – biochemical, MLSMR library, data from DPM-DC assay, artefact control, profiling panel. compound autofluorescence, ex339/em460 nm, NADH buffer; hits give high values; 1 = no-compound wells, NADH background. fluorescence fold increase at 10 µM. hit rate 5.5% among 65,000. AID 709;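 active = at 10 µM, mean starting fluorescence two-fold or more over control wells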;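 also: signal is the first read of a kinetic run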
# Hits are given with their value; – = inactive; · = no result shown; + = active, no number. Only some compounds are listed: those with a hit (about 6.5% of all), similar ones and a draw of the others.
SMILES,DPM-DC inhibit,A340 absorber,Spn PMK inh,NADH enzymes,MK inhibit,Autofluor 339
CCc1ccc(N(CC(=O)Nc2ccc(OC)cc2OC)S(C)(=O)=O)cc1,–,–,–,–,–,–
N#Cc1cc2c(=O)n3ccccc3nc2n(Cc2cccnc2)c1=O,·,–,–,–,–,3.8
CCOC(=O)c1cc(-c2cc3ccccc3o2)nc2c1c(=O)[nH]c(=O)n2CCOC,·,–,–,–,–,5.1
CCC(C)NC(=O)CSC1=Nc2ccccc2C2=NC(CC(=O)NCc3ccccc3)C(=O)N12 (centres undefined),–,–,–,–,–,2.1
COc1ccccc1Oc1coc2cc(OC(=O)N3CCOCC3)ccc2c1=O,–,–,–,–,–,–
CCOC(=O)Cc1csc(-n2sc3ccccc3c2=O)n1,+,–,–,–,67,–
Cc1ccc(S(=O)(=O)NCCC(=O)NC2CCCC2)cc1,–,–,–,–,–,–
COc1ccc2cc3cc(C(=O)NCCN4CCc5ccccc5C4)oc3nc2c1,·,–,–,–,–,5.11
COc1ccccc1-c1c(C)c(C)nc(N)c1C#N,–,–,–,–,–,2.4
O=C(c1ccco1)N1CCN(c2nc3ccccc3c(=O)n2-c2ccccc2)CC1,–,–,–,–,–,–
Cc1ccc(-c2nc(C#N)c(N3CCCCC3)o2)cc1,·,–,–,–,–,2.2
O=C1c2ccccc2C(=O)N1CSc1ncccn1,–,–,–,–,–,–
Cc1nc2c(c(=O)n1CC1CCCO1)c1nc3ccccc3nc1n2CC(C)C (centres undefined),–,–,–,–,–,–
COc1ccc(C2=NOC(C(=O)NCCCN3CCOCC3)C2)cc1 (centres undefined),–,–,–,–,–,–
Cc1ccsc1C1C(C(=O)O)c2ccccc2C(=O)N1C (centres undefined),+,–,85.0,–,53.0,–
Cc1nc2c(C(=O)NCc3ccco3)cnn2c(C)c1Cc1ccc(F)cc1Cl,–,–,–,–,–,3.11
CC1CCCC(NC(=O)CN(C)S(=O)(=O)c2cccc3cccnc23)C1C (centres undefined),–,–,–,–,–,–
CCC(Sc1nc(N)c(NC(=O)c2ccc(OC)c(OC)c2)c(=O)[nH]1)C(=O)OC (centres undefined),–,–,–,–,–,–
COc1ccc(C(c2nnnn2Cc2ccc(F)cc2)N2CCN(c3ccccc3)CC2)cc1 (centres undefined),–,–,–,–,–,–
Cc1nn(-c2ccccn2)c2nc(-c3cccs3)cc(C(=O)N3CCOCC3)c12,·,–,–,–,–,2.1
O=C(CN1CCOCC1)NCC12CC3CC(CC(C3)C1)C2,–,–,–,–,–,–
CCOC(=O)c1ccccc1NC1c2ccccc2C(=O)N1C1CCN(C(=O)OCC)CC1 (centres undefined),·,–,–,–,–,2.4
CCC(=O)N1CCc2cc(Br)cc(S(=O)(=O)N3CCN(c4ccccn4)CC3)c21,–,–,–,–,–,–
CN1CCN(c2c3c(c(C#N)c4nc5ccccc5n24)CCCC3)CC1,–,–,–,–,–,–
CC(=O)Nc1ccccc1N(C)S(=O)(=O)c1ccc(C)cc1,–,–,–,–,–,–
SMILES,DPM-DC inhibit,A340 absorber,Spn PMK inh,NADH enzymes,MK inhibit,Autofluor 339
CCOC(=O)C1CCCN(c2c(Nc3cccc(C)c3)c(=O)c2=O)C1 (centres undefined),–,–,–,–,–,–
COc1cc(C(=O)N(Cc2cc3ccccc3[nH]c2=O)CC2CCCO2)cc(OC)c1OC (centres undefined),–,–,–,–,–,–
COCCNS(=O)(=O)c1ccc(SC)cc1,–,–,–,–,–,–
COc1cc2c(cc1NC(=O)c1ccc3c(c1)OCO3)oc1ccccc12,+,–,–,–,–,3
Cc1ccc(S(=O)(=O)c2c(N)n(/N=C/c3ccco3)c3nc4ccccc4nc23)cc1C,–,–,–,–,–,3.2
COC(=O)C1=C(NC(=O)c2ccc(C)c(C)c2)CCS1,–,–,–,–,–,2.7
COc1cc(-c2nc3cnccc3n2C)cc(OC)c1OC,+,–,–,–,–,–
COc1cccc(C(=O)N(Cc2cc3cc(C)ccc3[nH]c2=O)CC2CCCO2)c1 (centres undefined),–,–,–,–,–,–
CC(C)=CCCC(C)N(C=O)C(C)CCC=C(C)C (centres undefined),–,–,–,–,–,–
O=CN1CC(=O)N(c2ccccc2)c2c([nH]c3ccccc23)C1,–,–,–,–,–,–

# Assay outcomes as filed in PubChem.
